# About 410 targets per protein were measured; listed, in parts, are those with the strongest signals and a random draw of the rest.
# B1: Gal 7 (Homo sapiens) (protein)
# chain: MSNVPHKSSLPEGIRPGTVLRIRGLVPPNASRFHVNLLCGEEGGSDAALHFNPRLDTSEVVFNSKEGGSWGREERGPGVPFGRGQPFEVLIIASDDGFKAVVGDAQYHHFRHRLPLARVRLVEVGGDVQLDSVRIF
# Columns and labels:
# Assay in all cases: glycan array binding signal (z-score within array); higher = stronger binding
# Conditions in all cases: glycan notation: IUPAC condensed, linker removed
# [1] = target: Fuc(a1-2)Gal(b1-3)GlcNAc(b1-3)GalNAc
# Summary of the method: (§1)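 Glycan array data came from 3228 arrays in the Consortium for Functional Glycomics database, and only arrays with an available protein sequence were kept. Glycan names were put into IUPAC-condensed notation, and columns mapping to the same glycan were averaged. The binding signal is a within-array Z-score, averaged across arrays of one protein sequence run at different concentrations or buffers and across linkers. A negative Z-score can be read as non-binding.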
# Fuc(a1-2)Gal(b1-4)Glc6S = target: Fuc(a1-2)Gal(b1-4)Glc6S
# Summary of the method: as §1
# [2] = target: Fuc(a1-2)Gal(b1-4)GlcNAc(b1-3)Gal(b1-4)GlcNAc
# Summary of the method: as §1
# [3] = target: Fuc(a1-2)Gal(b1-4)GlcNAc(b1-3)Gal(b1-4)GlcNAc(b1-2)Man(a1-3)[Fuc(a1-2)Gal(b1-4)GlcNAc(b1-3)Gal(b1-4)GlcNAc(b1-2)Man(a1-6)]Man(b1-4)GlcNAc(b1-4)GlcNAc
# Summary of the method: as §1
# [4] = target: Fuc(a1-2)Gal(b1-4)GlcNAc(b1-3)Gal(b1-4)GlcNAc(b1-3)Gal(b1-4)GlcNAc
# Summary of the method: as §1
# [5] = target: Fuc(a1-2)Gal(b1-4)GlcNAc(b1-3)GalNAc
# Summary of the method: as §1
# [6] = target: Fuc(a1-2)[Gal(a1-3)]Gal(b1-4)GlcNAc(b1-3)[Fuc(a1-2)[Gal(a1-3)]Gal(b1-4)GlcNAc(b1-6)]GalNAc
# Summary of the method: as §1
# [7] = target: Fuc(a1-2)[Gal(a1-4)]Gal(b1-4)GalNAc
# Summary of the method: as §1
# [8] = target: Fuc(a1-2)[GalNAc(a1-4)]Gal(b1-4)GlcNAc
# Summary of the method: as §1
# [9] = target: Fuc(a1-3)[Gal(b1-4)]GlcNAc(b1-4)Gal(b1-4)[Fuc(a1-3)]GlcNAc
# Summary of the method: as §1
# Fuc(a1-4)GlcNAc = target: Fuc(a1-4)GlcNAc
# Summary of the method: as §1
# Gal(a1-3)Gal(b1-3)Glc = target: Gal(a1-3)Gal(b1-3)Glc
# Summary of the method: as §1
# [10] = target: Gal(a1-3)Gal(b1-4)GlcNAc(b1-6)GalNAc
# Summary of the method: as §1
# [11] = target: Gal(a1-4)Gal(b1-3)GlcNAc(b1-2)Man(a1-3)[Gal(a1-4)Gal(b1-3)GlcNAc(b1-2)Man(a1-6)]Man(b1-4)GlcNAc(b1-4)GlcNAc
# Summary of the method: as §1
# Gal(a1-4)Gal(b1-4)GlcNAc = target: Gal(a1-4)Gal(b1-4)GlcNAc
# Summary of the method: as §1
# Gal(b1-3)Gal = target: Gal(b1-3)Gal
# Summary of the method: as §1
# Gal(b1-3)Gal(b1-4)GlcNAc = target: Gal(b1-3)Gal(b1-4)GlcNAc
# Summary of the method: as §1
# Gal(b1-3)GalNAc = target: Gal(b1-3)GalNAc
# Summary of the method: as §1
# [12] = target: Gal(b1-3)GalNAc(b1-3)Gal(b1-4)GlcNAc
# Summary of the method: as §1
# [13] = target: Gal(b1-3)GlcNAc(b1-3)GalNAc
# Summary of the method: as §1
# [14] = target: Gal(b1-3)GlcNAc(b1-6)Gal(b1-4)GlcNAc
# Summary of the method: as §1
# [15] = target: Gal(b1-3)[Fuc(a1-4)]GlcNAc(b1-3)Gal(b1-4)[Fuc(a1-3)]GlcNAc
# Summary of the method: as §1
# [16] = target: Gal(b1-4)GalNAc(b1-3)[Fuc(a1-2)]Gal(b1-4)GlcNAc
# Summary of the method: as §1
# Gal(b1-4)Glc6S = target: Gal(b1-4)Glc6S
# Summary of the method: as §1
# [17] = target: Gal(b1-4)GlcNAc(b1-2)[Gal(b1-4)GlcNAc(b1-6)]Man(a1-6)[Gal(b1-4)GlcNAc(b1-2)Man(a1-3)]Man(b1-4)GlcNAc(b1-4)[Fuc(a1-6)]GlcNAc
# Summary of the method: as §1
# [18] = target: Gal(b1-4)GlcNAc(b1-2)[Gal(b1-4)GlcNAc(b1-6)]Man(a1-6)[GlcNAc(b1-4)][Gal(b1-4)GlcNAc(b1-2)Man(a1-3)]Man(b1-4)GlcNAc(b1-4)GlcNAc
# Summary of the method: as §1
# [19] = target: Gal(b1-4)GlcNAc(b1-3)Gal(b1-4)GlcNAc(b1-2)Man(a1-3)[Gal(b1-4)GlcNAc(b1-3)Gal(b1-4)GlcNAc(b1-2)Man(a1-6)]Man(b1-4)GlcNAc(b1-4)GlcNAc
# Summary of the method: as §1
# [20] = target: Gal(b1-4)GlcNAc(b1-3)Gal(b1-4)GlcNAc(b1-3)Gal(b1-4)GlcNAc
# Summary of the method: as §1
# [21] = target: Gal(b1-4)GlcNAc(b1-3)Gal(b1-4)GlcNAc(b1-3)Gal(b1-4)GlcNAc(b1-2)Man(a1-3)[Gal(b1-4)GlcNAc(b1-3)Gal(b1-4)GlcNAc(b1-3)Gal(b1-4)GlcNAc(b1-2)Man(a1-6)]Man(b1-4)GlcNAc(b1-4)[Fuc(a1-6)]GlcNAc
# Summary of the method: as §1
binder,measurement,setting,value
B1,glycan array binding signal (z-score),[1],-0.125
same,glycan array binding signal (z-score),Fuc(a1-2)Gal(b1-4)Glc6S,0.834
same,glycan array binding signal (z-score),[2],5.81
same,glycan array binding signal (z-score),[3],5.09
same,glycan array binding signal (z-score),[4],7.12
same,glycan array binding signal (z-score),[5],0.082
same,glycan array binding signal (z-score),[6],-0.267
same,glycan array binding signal (z-score),[7],-0.319
same,glycan array binding signal (z-score),[8],-0.23
same,glycan array binding signal (z-score),[9],-0.214
same,glycan array binding signal (z-score),Fuc(a1-4)GlcNAc,-0.324
same,glycan array binding signal (z-score),Gal(a1-3)Gal(b1-3)Glc,1.04
same,glycan array binding signal (z-score),[10],-0.147
same,glycan array binding signal (z-score),[11],-0.011
same,glycan array binding signal (z-score),Gal(a1-4)Gal(b1-4)GlcNAc,-0.251
same,glycan array binding signal (z-score),Gal(b1-3)Gal,-0.328
same,glycan array binding signal (z-score),Gal(b1-3)Gal(b1-4)GlcNAc,-0.341
same,glycan array binding signal (z-score),Gal(b1-3)GalNAc,-0.006
same,glycan array binding signal (z-score),[12],0.962
same,glycan array binding signal (z-score),[13],0.04
same,glycan array binding signal (z-score),[14],-0.33
same,glycan array binding signal (z-score),[15],-0.289
same,glycan array binding signal (z-score),[16],-0.367
same,glycan array binding signal (z-score),Gal(b1-4)Glc6S,0.576
same,glycan array binding signal (z-score),[17],0.141
same,glycan array binding signal (z-score),[18],-0.186
same,glycan array binding signal (z-score),[19],2.23
same,glycan array binding signal (z-score),[20],0.945
same,glycan array binding signal (z-score),[21],4.99

# From the supplement of paper PMC8728848
